# From PubChem
# IL-1B inflam inh: qHTS for Inhibitors of Inflammasome Signaling: IL-1-beta AlphaLISA Primary Screen; activity change, % at 57.5 µM; 360,000 tested, 4.7% active; THP-1 LPS/ATP IL-1B secretion, AlphaLISA, 16 h; active compounds read low; AID 743279, 2014; in the data active means activity change below about -50%; inconclusive means mostly about -30% to -49%
#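 Secreted IL-1B measured by AlphaLISA bead assay after 16 h compound exposure of THP-1 cells; compounds (final up to 57.5 uM) added 1 h before LPS (250 ng/mL) and ATP (1.25 mM) stimulation; lower signal means less secretion.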
# 12-LOX inh: Primary qHTS assay for inhibitors of human arachidonate 12S-lipoxygenase (ALOX12): Round 2; Polyunsaturated fatty acid lipoxygenase ALOX12 (Homo sapiens), P18054; Potency, µM (highest dose often 108 µM), actives largely listed as inhibitors; purified 12hLO, xylenol orange hydroperoxide absorbance; 580,000 tested, 1.1% active
# Target sequence (P18054 whole entry, looked up): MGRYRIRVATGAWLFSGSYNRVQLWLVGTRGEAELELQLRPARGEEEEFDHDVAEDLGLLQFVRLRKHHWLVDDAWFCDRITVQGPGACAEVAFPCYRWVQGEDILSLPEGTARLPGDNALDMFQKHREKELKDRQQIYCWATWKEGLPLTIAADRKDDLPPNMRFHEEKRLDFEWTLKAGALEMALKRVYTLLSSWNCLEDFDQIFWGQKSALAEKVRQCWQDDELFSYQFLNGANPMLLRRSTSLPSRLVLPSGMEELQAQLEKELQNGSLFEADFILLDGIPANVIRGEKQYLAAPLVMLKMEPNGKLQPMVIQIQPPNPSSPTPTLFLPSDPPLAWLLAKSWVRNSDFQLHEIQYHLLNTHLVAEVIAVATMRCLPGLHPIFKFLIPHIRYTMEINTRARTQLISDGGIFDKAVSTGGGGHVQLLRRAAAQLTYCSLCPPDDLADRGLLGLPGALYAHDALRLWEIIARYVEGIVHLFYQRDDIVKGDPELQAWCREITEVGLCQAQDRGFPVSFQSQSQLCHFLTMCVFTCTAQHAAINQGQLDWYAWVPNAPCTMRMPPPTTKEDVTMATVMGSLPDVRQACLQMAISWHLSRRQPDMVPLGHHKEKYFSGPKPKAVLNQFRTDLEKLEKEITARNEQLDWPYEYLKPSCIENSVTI
#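 Purified human 12hLO at 150 nM in 25 mM Hepes, 0.01% Triton X-100, pH 7.0, preincubated 15 min at room temperature with compound. Reaction started with 40 uM arachidonic acid, 30 min at room temperature. Hydroperoxide measured by Fe-xylenol orange, 573/405 nm absorbance ratio.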
# HT1080-NT tox: qHTS for induction of synthetic lethality in tumor cells producing 2HG: qHTS for the HT-1080-NT fibrosarcoma cell line | HT-1080-NT fibrosarcoma viability, CellTiter-Glo ATP luminescence, 48 h | 360,000 tested, 1.6% active | AID 686970, 2013 | Potency, µM (titrated, usually from 46.1 µM), actives largely listed as cytotoxic;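 further: NT is the 2HG producing partner of a matched IDH1 knockdown line; nearly all actives have a fitted effect of over 55% in size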
#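 HT-1080-NT; 750 cells/well; 5% FBS RPMI; 48 h compound, 37 degrees C; CellTiter-Glo luminescence; curve fitting and curve-class assignment.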
# DT40 TDP1 CPT: qHTS for Inhibitors of human tyrosyl-DNA phosphodiesterase 1 (TDP1): qHTS in cells in presence of CPT | chicken DT40 Tdp1-/-;hTDP1 cells + 20 nM CPT, ATP luminescence, 48 h | Potency, µM (top dose mostly 46.2 µM), hits mostly inhibitors | 420,000 tested, 12% active | AID 686979, 2013; further: nearly all actives have a fitted effect of over 55% in size
#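 Chicken DT40 Tdp1-/- cells stably complemented with human TDP1 were seeded at 400 cells/well in medium containing 20 nM camptothecin, exposed to pin-transferred compounds, and grown at 37 °C for at least 48 hr. Viability was read as ATP luminescence.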
# HT1080 IDH1KD tx: qHTS for induction of synthetic lethality in tumor cells producing 2HG: qHTS for the HT-1080-IDH1KD cell line; HT-1080 IDH1 knockdown viability, ATP luminescence, 48 h; Potency, µM (top dose mostly 46.1 µM), most hits filed as cytotoxic; 360,000 tested, 2% active; AID 686971, 2013
#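 Viability of IDH1-knockdown HT-1080 fibrosarcoma cells was assessed by CellTiter-Glo after 48 h at 37 °C with titrated compound; concentration-effect curves were classified by fit quality and response size.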
# TDP1 cell noCPT: qHTS for Inhibitors of human tyrosyl-DNA phosphodiesterase 1 (TDP1): qHTS in cells in absence of CPT | DT40 Tdp1-/- hTDP1 cells, no CPT, ATP luminescence, 48 h | 420,000 tested, 15% active | AID 686978, 2013 | Potency, µM (titrated, usually from 46.2 µM), most hits filed as inhibitors; further: nearly all actives have a fitted effect of over 55% in size
#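 Cells were dispensed at 400 per well, compounds added by pin tool, plates incubated ≥48 hr at 37 °C, then CellTiter-Glo added for 30 min at room temperature before luminescence reading. Line: DT40 Tdp1-/- complemented with hTDP1; camptothecin omitted.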
# A number is an active result; i = inactive; ? = inconclusive; nt = not tested or not shown; [ ] = another dose, or the depositor's remark. The sample as a whole holds a higher share of hits than the screen did. Unless noted, the call rests on the fitted dose curve; in most records, active means well fitted curve in the direction sought with a large enough effect; inconclusive means small, poorly fitted or top-dose-only effect, or another doubt; inactive means no such curve, though single readings can be large; an effect the other way counts as inactive or inconclusive.
SMILES,IL-1B inflam inh,12-LOX inh,HT1080-NT tox,DT40 TDP1 CPT,HT1080 IDH1KD tx,TDP1 cell noCPT
CCCOc1ccc2c(C)c(CC(=O)OC)c(=O)oc2c1,i,i,i,?,i,10µM
CC(c1ccccc1)N1CCn2c(nc3cc(NS(C)(=O)=O)ccc32)C1 (centres undefined),i,i,i,i,i,?
COc1ccc(NC(=O)Nc2nnc(-c3ccncc3)s2)cc1,-90,i,i,23µM,i,23µM
COc1ccc(C(=O)N2CCC3(CC2)CC(O)CCO3)cc1F (centres undefined),nt,i,nt,nt,nt,nt
COC(=O)c1ccc(C(=O)OC)c(NC(=O)c2c(-c3ccccc3)noc2C)c1,nt,i,nt,6.51µM,nt,6.51µM
O=C(c1ccc2c(c1)OCO2)N1CCC2(CC1)NC(=O)N(c1ccccc1Cl)N2,nt,2µM,nt,nt,nt,nt
Cc1ccc(N(Cc2ccco2)C(=O)CCc2ncc(-c3ccc(F)cc3F)o2)cc1,nt,i,nt,nt,nt,nt
COc1cc(OC)cc(C(=O)Nc2ccc(-c3nc4ccccc4o3)cc2)c1,i,i,?,16.4µM,?,16.4µM
CC1(C(=O)Nc2ccc3c(c2)OCCO3)CCN1C(=O)C1(c2ccccc2)CC1 (centres undefined),i,i,i,?,i,i
CCn1c(=O)c(CCC(=O)NCCN2CCOCC2)c(C)c2c(C)nn(-c3ccccc3)c21,i,i,i,21µM,i,?
CC(=O)NC(C)(c1ccccc1)c1nc(/C=C/c2ccccc2)cs1 (centres undefined),i,i,i,?,i,16µM
Cc1ccc(/C=C/C(=O)Nc2ccc3nc(N4CCC(C)CC4)cc(C)c3c2)cc1,nt,?,nt,5.8µM,nt,3.7µM
COC(=O)c1cc2cc(NS(=O)(=O)c3ccc(C)cc3)ccc2s1,i,i,i,?,i,i
O=C(CCN1C(=O)/C(=C/C=C/c2ccccc2)SC1=S)Nc1ccccn1,i,?,?,16µM,i,?
Cc1ccc(O)c(/C=N/NC(=O)c2[nH]ncc2Br)c1,i,i,i,i,i,15µM
Cc1ccc(Cc2c(-c3ccc(C#N)cc3)nc3ccc(Cl)cn23)cc1,i,?,i,i,i,?
CCOCC1(C)COc2ccc(C(=O)Nc3ccc(Cl)cc3)cc2N1 (centres undefined),nt,i,nt,nt,nt,nt
Cc1c(-c2ccccc2)nc2ccccc2c1C(=O)OCC(=O)NC(C)C,nt,i,nt,nt,nt,nt
COc1ccc(CN2CCCCCC2)cc1OC,i,2µM,i,i,i,i
O=C(c1n[nH]c2ccccc12)N1CCC2(CC1)CC(N1CCCCC1)CCO2 (centres undefined),nt,i,nt,nt,nt,nt
N#CC1=C(c2ccccc2)C(O)(c2ccccc2)NC1=O (centres undefined),nt,i,nt,nt,nt,nt
COc1cccc(OC)c1C(=O)NC(=S)Nc1ccc2c(c1)OCCO2,i,?,i,i,i,?
Cc1cc2cc(C=C(C#N)C#N)c(Cl)nc2cc1C,-100,i,i,7.3µM,?,7.3µM
Cc1noc(C)c1S(=O)(=O)N(CC(=O)NCc1ccc2c(c1)OCO2)c1ccc(C(C)C)cc1,i,i,i,?,i,?
c1c(CN2CCCN(CCCN3CCCC3)CC2)nn2c1CNCC2,nt,i,nt,nt,nt,nt
SMILES,IL-1B inflam inh,12-LOX inh,HT1080-NT tox,DT40 TDP1 CPT,HT1080 IDH1KD tx,TDP1 cell noCPT
COc1ccc(-c2nc3cc(C)ccn3c2NC(=O)c2ccccc2OC)cc1,i,i,?,?,?,?
COc1ccc(OCc2nc3c4cc(OC)c(OC)cc4nc(=S)n3[nH]2)cc1,i,i,i,6.51µM,i,6.51µM
COc1ccccc1-c1nc(NCc2cnc(C)cn2)c2ccccc2n1,nt,20µM,nt,16µM,nt,?
Cn1c2ccccc2c(=O)c2cc(C#Cc3cccc(N)c3)ccc21,i,nt,i,?,i,?
COc1ccccc1CNc1cc(-c2cccc(C#N)c2)ncn1,nt,?,nt,i,nt,i
Cc1ccc(-c2cc(NC=O)c3ncc(-c4cnn(C)c4)n3c2)cc1,-50.9,?,?,4.11µM,?,3.66µM
CC(C)(C)c1ccc(OCC(=O)NCc2ccco2)c(Br)c1,i,i,?,i,?,23µM
O=C(CC1C[C@H](C(=O)N2CCOCC2)[C@@]2(CCC3CCCC3)c3[nH]c4ccccc4c3CCN2C1=O)NCCCn1ccnc1 (some centres undefined),i,i,i,?,i,?
O=C(NC[C@H]1OC[C@@H](NCc2ccccn2)[C@@H]1O)Nc1ccccc1,nt,i,nt,nt,nt,nt
